Screening results deposited in PubChem by Johns Hopkins Ion Channel Center.
Shown are actives, neighbours in structure and some others; about 2.4% of the full set was active somewhere.
CHT inh – inhibitors of human choline transporter CHT; Q9GZV3; B-score at 10 µM; 310,000 compounds, 0.86% hits; CHT-expressing cells, membrane potential dye, choline response; active compounds read low;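 active means B-score over 3 SD under the library average, and starting fluorescence ratio not unusually high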;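 further: choline stimulus applied at its EC90 after an EC20 pre-addition; B-score computed on integrated fluorescence ratio after choline addition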
TMEM16A inh – inhibitors of mouse TMEM16A calcium-activated chloride channel; Q8BHY3; HEK293 TMEM16A/YFP iodide influx fluorescence, ionomycin; normalized B-score (activity score, 25-100; higher = stronger inhibition) at 10 µM; 310,000 compounds, 1.2% hits;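 active means ratio plate-corrected score three or more library SD toward inhibition, starting fluorescence score within five deviations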;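 further: score derived from kinetic fluorescence span divided by baseline fluorescence per well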
Target sequence (Q8BHY3 whole entry, looked up): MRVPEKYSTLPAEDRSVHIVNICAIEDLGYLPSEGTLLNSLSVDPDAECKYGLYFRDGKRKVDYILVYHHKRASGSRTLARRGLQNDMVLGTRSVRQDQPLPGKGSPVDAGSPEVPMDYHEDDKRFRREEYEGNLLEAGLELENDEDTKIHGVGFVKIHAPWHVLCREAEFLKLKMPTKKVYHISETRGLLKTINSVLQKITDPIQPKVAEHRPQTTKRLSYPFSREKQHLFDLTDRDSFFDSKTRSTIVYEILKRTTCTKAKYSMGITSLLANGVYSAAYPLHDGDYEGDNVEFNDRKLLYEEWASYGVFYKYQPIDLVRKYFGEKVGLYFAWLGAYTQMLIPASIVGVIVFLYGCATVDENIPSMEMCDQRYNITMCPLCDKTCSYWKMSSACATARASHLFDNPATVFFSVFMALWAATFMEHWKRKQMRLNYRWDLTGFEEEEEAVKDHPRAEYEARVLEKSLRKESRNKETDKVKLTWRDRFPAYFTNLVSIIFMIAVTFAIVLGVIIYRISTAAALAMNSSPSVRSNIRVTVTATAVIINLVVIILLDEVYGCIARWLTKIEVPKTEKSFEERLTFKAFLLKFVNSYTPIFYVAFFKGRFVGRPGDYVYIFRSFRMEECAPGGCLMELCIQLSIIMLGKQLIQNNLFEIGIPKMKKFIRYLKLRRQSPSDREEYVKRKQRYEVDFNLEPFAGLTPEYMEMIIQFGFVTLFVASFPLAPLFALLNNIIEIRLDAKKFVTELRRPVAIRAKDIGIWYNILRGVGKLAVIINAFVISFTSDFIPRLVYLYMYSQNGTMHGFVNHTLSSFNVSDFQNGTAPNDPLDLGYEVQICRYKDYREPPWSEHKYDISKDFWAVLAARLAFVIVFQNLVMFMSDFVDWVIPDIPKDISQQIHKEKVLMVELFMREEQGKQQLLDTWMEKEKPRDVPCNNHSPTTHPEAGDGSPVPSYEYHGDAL
CHT allo act – human CHT allosteric activation. CHT-expressing cells, membrane potential dye, choline EC20; active compounds read high; LV-AA mutant CHT in HEK293 cells. Q9GZV3. 310,000 compounds, 0.49% hits. B-score at 10 µM. AID 488977;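 active means initial fluorescence not abnormally high and integrated response B-score, plate-corrected, over 3 SD above library mean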
TMEM16A act – activators or potentiators of mouse TMEM16A chloride channel. Q8BHY3. AID 623877. HEK293 TMEM16A/YFP-H148Q/I152L, iodide quench fluorescence; active compounds read low. 340,000 compounds, 0.3% hits. B-score at 10 µM;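 active means fluorescence-ratio B-score plate-corrected deviation score at least 3 library SD below zero, with starting fluorescence score within 5 deviations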;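 further: channel opened by trigger with iodide after compound preincubation; score built on the fluorescence ratio of max minus min over baseline; more negative score means more quench and so TMEM16A activation or potentiation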
CHT activ conf – human CHT activation, confirmatory screen | shares compounds with CHT allo act | CHT-expressing cells, membrane potential dye fluorescence (FDSS); % of choline EC20–EC90 response window; HEK293 expressing CHT LV-AA mutant; choline added at its EC20 | activation, % at 10 µM | 2,500 compounds, 91% hits | AID 504833;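 active means primary screen active, with duplicate mean activation above negative control mean plus 3 SD, cut at about 11% in these data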
HEK293 MP dye – activity in parental HEK293 cells lacking CHT | shares compounds with CHT allo act | membrane potential dye fluorescence (FDSS); measured after EC20 choline addition | ratio readout change at 10 µM, hits read low | 2,500 compounds, 62% hits | AID 623908;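 active means duplicate-averaged ratio beyond 3 SD from buffer wells, up or down, though filed actives are nearly all decreases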
Of the large screens only hits and unclear results are named; the others gave an inactive call (follow-up assays come after a bar, where shown).

O=C(Nc1ccc(C2=NCCN2)cc1)c1ccc(C(=O)Nc2ccc(C3=NCCN3)cc2)c([N+](=O)[O-])c1	none
Cc1ccc(NC(=O)NCCCc2ccccc2)cc1	none
CCSc1nnc(NC(=O)c2nc3nc(C)cc(C)n3n2)s1	CHT allo act 6.3 | CHT activ conf 48 | HEK293 MP dye -41
Cc1cc(NCCCO)n2nc(-c3cccs3)cc2n1	CHT allo act 8.07 | CHT activ conf 61.8 | HEK293 MP dye -55.6
Cc1ccc(-n2ncc(C(=O)Nc3cc(Cl)ccc3C)c2C2CCNCC2)cc1C	none
COc1ccc(Br)cc1CN(C)CC(=O)Nc1c(Cl)cccc1Cl	none | CHT activ conf inactive | HEK293 MP dye inactive
O=C(NCCO)c1ccc2c3n(nc2c1)-c1ccc(Cl)cc1CO3	CHT allo act 8.6 | CHT activ conf 20 | HEK293 MP dye -23
CCCCc1nc2cc(C(=O)N3CCCC3)ccc2o1	none
CCc1cc(/C(Cc2ccccn2)=N\O)c(O)cc1O	none
CCOC(=O)c1ccccc1NC(=O)C1CC(=O)N(C2CCCCC2)C1 (stereo unspecified)	none
CCCn1c(C)cc(=O)c2cc(NC(=O)c3cnccn3)ccc21	none | CHT activ conf 40.8 | HEK293 MP dye -79.9
CCCCCCCCCCOC(=O)Cn1c(COc2ccccc2C)[n+](C)c2ccccc21	TMEM16A inh 100, CHT allo act 13.8, TMEM16A act -4.67 | CHT activ conf inactive | HEK293 MP dye -45.9
COC(=O)Cn1c(CN(C)Cc2ccccc2)nc2c1c(=O)n(C)c(=O)n2C	none
Cc1ccn2cc(C34CC5CC(CC(C5)C3)C4)nc2c1	CHT allo act 8.9 | CHT activ conf 17 | HEK293 MP dye inactive
Oc1ccc(-c2c(C3=CCCCC3)sc3ccccc23)cc1	none
CC(C)Nc1oc(Cc2cccc3ccccc23)nc1C#N	none
Cc1ccc2c(c1)c(-c1ccccc1)nc1nncn12	none | CHT activ conf 38.1 | HEK293 MP dye -32.5
O=C(CN1CCCC1)Nc1ccc(OCc2ccccc2)cc1	none
Fc1ccc(-c2nc3ccncc3[nH]2)cc1	CHT allo act 7.92 | CHT activ conf 59.4 | HEK293 MP dye -64.8
CCN(CC(=O)Nc1ccc2c(c1)OCO2)Cc1nc2ccccc2c(=O)[nH]1	none
Cc1[nH]n(-c2ccccc2)c(=O)c1/C=N/NC(=O)C(C)C	none
Cc1nn(-c2ccccc2)c(C)c1C(=O)OCC(=O)NC12CC3CC(CC(C3)C1)C2	none
CCNS(=O)(=O)c1cc(-c2nnc(OC)c3ccccc23)ccc1C	CHT allo act 7.71 | CHT activ conf inactive | HEK293 MP dye inactive
CN=C(C)c1c(O)c2ccccc2oc1=O	none
COc1ncnc2c1ncn2CC1COC(C)(C)O1 (stereo unspecified)	none
CCN(CC)CCNc1ccnc2cc(Cl)ccc12	CHT allo act 7.4 | CHT activ conf 50.9 | HEK293 MP dye -84.2
Cc1ccc(NS(=O)(=O)c2cccc(C(=O)NNC(=O)c3cccn3C)c2)c(C)c1	none
COc1ccccc1-c1cc(C(F)(F)F)nc(S(=O)(=O)CCCC(=O)O)n1	none
COc1ccc(CN(C)C(=O)c2ccncc2)c(OC)c1	none
CC1(C)CC(C(CCN(Cc2ccccc2)C(=O)c2ccco2)c2ccc(F)cc2)CCO1 (stereo unspecified)	CHT allo act 9.68 | CHT activ conf 55.6 | HEK293 MP dye inactive
CCn1cc(/C=C(\NC(=O)c2ccccc2OC)C(=O)NCCCn2ccnc2)c2ccccc21	none
Cc1noc(C)c1COC(=O)c1ccccc1Oc1ccccc1	none | CHT activ conf 14 | HEK293 MP dye inactive
CC(NCc1cc(Br)ccc1OCC(=O)NCc1ccccc1)c1ccccc1 (stereo unspecified)	none | CHT activ conf inactive | HEK293 MP dye inactive
Cc1cc(NCCN2CCOCC2)c2ccc3ccccc3c2n1	CHT allo act 6.8 | CHT activ conf 39 | HEK293 MP dye -41
COc1ccc(C(=O)CSc2nnc(CNC(=O)c3ccco3)n2C)cc1	CHT allo act 6.59 | CHT activ conf 69.4 | HEK293 MP dye -50.9
COc1ccccc1NC1=C(NC(C)=O)C(=O)c2ccccc2C1=O	none (no result: CHT inh, TMEM16A inh, CHT allo act)
COC(=O)c1nc2ccccn2c1F	none
CCOC(=O)C1=C(c2ccccc2)NC(=O)NC1c1ccc(O)c(Cl)c1 (stereo unspecified)	CHT allo act 30, TMEM16A act -11 | CHT activ conf 198 | HEK293 MP dye inactive
Nc1nc(N2CCN(C(=O)c3ccco3)CC2)nc2ccccc12	CHT allo act 6.44 | CHT activ conf 57.0 | HEK293 MP dye -57.9
COc1cccc(CNCc2ccc(OC)cc2OC)c1	none
O=C(NCC1CCCN(C(=O)c2cc(Cl)ccc2F)C1)c1ccc(F)cc1 (stereo unspecified)	none
Cc1sc2ncn3cnnc3c2c1C	none | CHT activ conf 45 | HEK293 MP dye -41
CCNC(=O)/C(C#N)=C/c1c(N2CCN(C)CC2)nc2c(C)cccn2c1=O	CHT allo act 6.3 | CHT activ conf 49 | HEK293 MP dye -53
Cc1cc(C)n(C(=O)N(c2ccccc2)c2ccccc2)n1	none
CCCCn1c(CN(C)Cc2ccccc2)nc2c1c(=O)n(C)c(=O)n2C	CHT allo act 6.59 | CHT activ conf inactive | HEK293 MP dye inactive
O=C(COC(=O)Cc1cccc2ccccc12)Nc1ccccc1-c1ccccc1	none
COc1ccc(C(N)c2nccc3cc(OC)c(OC)cc23)cc1OC (stereo unspecified)	CHT allo act 7.3 | CHT activ conf 53 | HEK293 MP dye -41
CC(CC(F)(F)F)N1CCC(n2nccc2NC(=O)CCCc2ccccc2)CC1 (stereo unspecified)	none | CHT activ conf inactive | HEK293 MP dye inactive
CCS(=O)(=O)Nc1cccc(C2=NN(S(=O)(=O)c3ccccc3)C(c3ccco3)C2)c1 (stereo unspecified)	none
Cc1cc(C)c(NC(=O)C2CCCN2CCOC(=O)c2ccccc2)c(C)c1 (stereo unspecified)	none
COC(=O)Cn1cc(C(=O)OC)c2ccccc21	none
C(=N\Nc1nncc2ccccc12)/c1ccccc1	none
O=C(NCc1ccc(Cl)cc1)c1ccc(CNc2c(N3CCOCC3)c(=O)c2=O)cc1	none
CCOC(=O)c1ccc(NC(=O)C2(c3ccc(OC)cc3)CCCC2)cc1	none
